PubChem BioAssay (NCI)
About 79,000 compounds went through this panel and 15% of them were active in at least one assay; those are over-represented in the sample as a whole. No stated cut-off is given here; in the data, active means growth inhibition above about 70%; inactive means the rest. Where a SMILES comes first, the peptide text is derived from it.

Key:
[1] = NCI Yeast Anticancer Drug Screen. Data for the rad50 strain (AID 155);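 further: 0% = growth of vehicle-only cultures of the same strain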; conditions: S. cerevisiae rad50 strain growth inhibition; at 50.0 µM; stronger effect = higher value
How it was run: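 Relative growth inhibition (compound vs vehicle) was measured in yeast with a defined repair-gene alteration.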

[2] = NCI Yeast Anticancer Drug Screen. Data for the mec2-1 strain (AID 157); conditions: S. cerevisiae mec2-1 strain, at 50.0 µM, stronger effect = higher value
How it was run: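 Cells of the genetically defined mec2-1 yeast strain are incubated with test compound. Inhibition of growth is calculated against vehicle-treated controls.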

[3] = NCI Yeast Anticancer Drug Screen. Data for the sgs1 mgt1 strain (AID 161);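 further: 0% = growth of cultures given vehicle only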; conditions: S. cerevisiae sgs1 mgt1 strain, at 50.0 µM, stronger effect = higher value
How it was run: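 Test agents were incubated with a DNA-repair-mutant yeast strain. Growth was then read and compared against vehicle-treated controls.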

[4] = NCI Yeast Anticancer Drug Screen. Data for the cln2 rad14 strain (AID 165);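 further: 0% = growth equal to vehicle treated cultures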; conditions: S. cerevisiae cln2 rad14 strain, at 50.0 µM, stronger effect = higher value
How it was run: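 The screen exposed genetically defined yeast (cln2 rad14) to test compounds and scored growth inhibition relative to vehicle-treated controls.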

[5] = NCI Yeast Anticancer Drug Screen. Data for the bub3 strain (AID 167); conditions: S. cerevisiae bub3 mutant strain, at 50.0 µM, stronger effect = higher value
How it was run: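 Screening used yeast with an engineered genetic alteration affecting cell cycle control. Compound-exposed cultures were compared with vehicle cultures, and reduced growth was taken as inhibition.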

[6] = NCI Yeast Anticancer Drug Screen. Data for the mlh1 rad18 strain (AID 175); conditions: S. cerevisiae mlh1 rad18 strain growth inhibition; at 50.0 µM; stronger effect = higher value
How it was run: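 Compound-treated yeast growth, normalised to vehicle controls. Strain bears defined DNA repair mutations.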

Measured: growth inhibition

C=CCN1C(N)=C(C#N)C(C#N)(C#N)C1CCC (stereo not given)
inactive: [1] 1.2% | [2] 7.65% | [3] -47.9% | [4] 15.8% | [5] -16.6% | [6] -36.6%

COc1ccc(N2N=NCC2c2ccccc2[N+](=O)[O-])cc1 (stereo not given)
inactive: [1] -10.6% | [2] -11.9% | [3] 14.2% | [4] -37.4% | [5] 13.6% | [6] 20.4%

C[C@@H]1OC(=O)N2CCCC(=C3SCCCS3)C12 (stereo not given in full)
inactive: [1] 0.6% | [2] -0.05% | [3] -2.6% | [4] -25.1% | [5] 2.7% | [6] -12.2%

OC1CCCCC1OC1CCc2ccccc2C1 (stereo not given)
inactive: [1] 19.1% | [2] 19.5% | [3] -5.25% | [4] 29.9% | [5] 50% | [6] 33.1%

CCOC(=O)/C(Cl)=C1\SN(C(=O)OCC)N=C1C
inactive: [1] -7.65% | [2] -3.7% | [3] -11.4% | [4] 54.7% | [5] 3.8% | [6] 3.65%

O=C(Oc1ccc(C(=O)c2ccccc2)cc1)C(Cl)=C(Cl)Cl
inactive: [1] -6.95% | [2] -1.75% | [3] 7.7% | [4] -55.8% | [5] 7.35% | [6] -4%

CC(C)(O)c1cc(Cl)ccc1Sc1ccccc1
inactive: [1] -20.6% | [2] -15.2% | [3] -8.85% | [4] 13.7% | [5] 4.85% | [6] -8.2%

CCCCNS(=O)(=O)CCCC
inactive: [1] 22.2% | [2] 2.4% | [3] -6.35% | [4] -29.6% | [5] 6.15% | [6] -9.8%

COC1CC(C)OC(OC2C(C)/C=C/C(=O)OC(C)C(COC3OC(C)C(O)C(OC)C3OC)C3OC3/C=C/C(=O)C(C)(O)CC2C)C1O (stereo not given)
inactive: [1] 1.55% | [2] -5.25% | [3] 3.55% | [4] 1.5% | [5] 5.25% | [6] 5%

COC(=O)CCSCC(N)C(=O)O (stereo not given)
inactive: [1] 1.3% | [2] -2.95% | [3] -13.3% | [4] -39.5% | [5] -0.95% | [6] -18.4%

Cc1ccc(S(=O)(=O)/C(C#N)=C/NC(=S)Nc2ccc(S(N)(=O)=O)cc2)cc1
inactive: [1] 12.5% | [2] -21.2% | [3] -4.1% | [4] -6.85% | [5] -10.7% | [6] -10.9%

NNC(=O)CCCCCCO
inactive: [1] 5.3% | [2] 16.3% | [3] 10.1% | [4] 27.6% | [5] 18.3% | [6] 7.45%

CC(Oc1cc(Cl)c(Cl)cc1Cl)C(=O)NC(Cc1ccccc1)C(=O)O (stereo not given)
inactive: [1] 8.5% | [2] 9.45% | [3] 13.5% | [4] 25.6% | [5] -0.45% | [6] 5.8%

COc1cc(C2CC(C)(OC)Oc3cc4c(cc32)OCO4)cc(OC)c1OC (stereo not given)
inactive: [1] 42.5% | [2] -2.6% | [3] 2.7% | [4] 19.8% | [5] 19.3% | [6] 20.2%

CC1OC(OC2CCC3(C)C(CCC4C3CC(O)C3(C)C(C5=CC(=O)OC5)CCC43O)C2)CC(O)C1OC1CC(O)C(OC2CC(O)C(OC3OC(CO)C(O)C(O)C3O)C(C)O2)C(C)O1 (stereo not given)
inactive: [1] 16.4% | [2] -7.7% | [3] -0.4% | [4] 4.35% | [5] 10.6% | [6] 20.1%

Cc1ccc(C(=O)C2=CN=C3C(=O)N(c4ccccc4)N(C)C3(C)C2=N)cc1 (stereo not given)
inactive: [1] -4.65% | [2] 36.7% | [3] 11.2% | [4] 1.1% | [5] 4.9% | [6] 36.1%

CC1(C)N=C(N)N=C(N)N1c1ccc(CN)cc1
inactive: [1] 19.8% | [2] 7% | [3] -18.4% | [4] -6.8% | [5] -2.3% | [6] 19.3%

CCOC(=O)/C(I)=C/c1cc(OC)c(OC)c(OC)c1
inactive: [1] -2.2% | [2] 15.5% | [3] 4.6% | [4] 13.9% | [5] 28.2% | [6] 19.9%

O=c1cnn(C2OC(C(O)CO)C(O)C2O)c(=O)[nH]1 (stereo not given)
inactive: [1] -6.9% | [2] -81.5% | [3] -8.75% | [4] -27.6% | [5] -11.2% | [6] -18.4%

Cc1oc2ccccc2c(=O)c1Cn1cnc2ccc([N+](=O)[O-])cc21
inactive: [1] -0.45% | [2] 10.3% | [3] 21.5% | [4] 11.8% | [5] 5.85% | [6] 10.1%

CCC(C)C(N)C(=O)N1CCCC1C(=O)O (stereo not drawn) (H-Ile-Pro-OH; configuration not given here)
inactive: [1] -23.1% | [2] -4.65% | [3] -1.15% | [4] -25.9% | [5] -2.45% | [6] -3.15%

CCOC1C=CCCC1 (stereo not given)
inactive: [1] -1.75% | [2] 23.6% | [3] -6.35% | [4] 9.4% | [5] 14.8% | [6] -14%

CSc1nc2c(c(=O)[nH]1)N=C(c1ccccc1)CC(c1ccccc1)N2 (stereo not given)
inactive: [1] 7.45% | [2] 14.7% | [3] 17.8% | [4] -0.55% | [5] 22.6% | [6] -5.85%

CCN(CC)CCCN1CC(=O)N2CCCCN2C(=O)C1
inactive: [1] 28.8% | [2] -3.6% | [3] 13.4% | [4] 6.15% | [5] 3.05% | [6] 8.9%

NC1=NS(=O)(=O)c2ccccc21
inactive: [1] 14.8% | [2] -11.7% | [3] 3.1% | [4] -48.7% | [5] -1.35% | [6] -1.55%

Nc1ncnc2c1sc(=S)n2-c1ccccc1
inactive: [1] -5.3% | [2] 4.55% | [3] 13% | [4] -1% | [5] -12.7% | [6] -10.9%

CCOC(=O)COc1cc2c(cc1C(CC)c1ccccc1)OCO2 (stereo not given)
inactive: [1] -7.85% | [2] -1.45% | [3] -3.25% | [4] 5.95% | [5] 9.45% | [6] 2.9%

COc1ccc2[nH]c(=O)oc(=O)c2c1
inactive: [1] 1% | [2] 1.25% | [3] -7.5% | [4] -33.9% | [5] -16.4% | [6] -2.8%

COc1ccc2c(c1O)-c1cccc3c1C(C2)N(CCOCCCl)CC3 (stereo not given)
inactive: [1] 28.4% | [2] -12.8% | [3] -19.9% | [4] 12.9% | [5] 3.15% | [6] -8.85%

COc1ccc(N=C2c3cc([N+](=O)[O-])ccc3-c3c2cccc3[N+](=O)[O-])cc1
inactive: [1] -5.25% | [2] -8.25% | [3] -4.1% | [4] -20.6% | [5] 3.45% | [6] -7.2%

NC(CCC(F)(F)F)C(=O)O (stereo not given)
inactive: [1] -4.1% | [2] -7.95% | [3] 7.2% | [4] 18.6% | [5] 17.5% | [6] 6.65%

C[n+]1cccc2c(=O)c3ccccc3oc21
inactive: [1] 0.8% | [2] -14.5% | [3] -6.25% | [4] -17.9% | [5] 4.65% | [6] -20.2%

N#CN1CCC2CC(=O)CCC2C1 (stereo not given)
inactive: [1] 6.2% | [2] 2.95% | [3] -6.5% | [4] 5.75% | [5] 0.75% | [6] -10.6%

C[C@]12CCC(=O)C=C1CC[C@@H]1C2=CC[C@]2(C)/C(=C\CO)CC[C@@H]12
inactive: [1] 7.5% | [2] -14.4% | [3] 10.8% | [4] -5.4% | [5] -10.8% | [6] 9.4%

Cc1sc2nc3n(c(=O)c2c1C)N=CN(c1ccc(F)cc1)C3
inactive: [1] 0.85% | [2] -0.45% | [3] 8.85% | [4] -17.1% | [5] -7.5% | [6] -32.6%

Clc1nncc2sc(-c3ccccc3)nc12
inactive: [1] 20.9% | [2] -1.7% | [3] 28.1% | [4] 17.4% | [5] 18.3% | [6] -18.3%

CC(=O)OCC1OC(N=[N+]=[N-])C(OC(C)=O)C(OC(C)=O)C1OC1OC(COC(C)=O)C(OC(C)=O)C(OC(C)=O)C1OC(C)=O (stereo not given)
inactive: [1] -19.1% | [2] -29.9% | [3] -16.2% | [4] -0.35% | [5] 5.55% | [6] -17.1%

Cc1ccc(S(=O)(=O)CO)cc1
inactive: [1] 0.5% | [2] -3.2% | [3] 14.3% | [4] -51.5% | [5] -27.9% | [6] 11%

CCN1C(=O)/C(=C\c2ccccc2)N=C1C
inactive: [1] 2.45% | [2] -7.35% | [3] 5.55% | [4] -58% | [5] -12.8% | [6] -42%

NS(=O)(=O)c1ccc(N2C(=O)C3C(C2=O)C2(Cl)C(Cl)=C(Cl)C3(Cl)C2(Cl)Cl)cc1 (stereo not given)
inactive: [1] -6.4% | [2] -6.95% | [3] 3.25% | [4] 15.1% | [5] -4.7% | [6] 20.6%
